The campaign covered roughly 16,000 compounds. About 5,800 (36%) were called active. Another 23% or so got no clear call; they are omitted. Calls come from the whole dose curve; as a rule, active = well fitted curve in the direction sought with a large enough effect; inconclusive = small, poorly fitted or top-dose-only effect, or effect the other way; inactive = no such curve, though single readings can be large or run the other way. This is one part of the list. Peptide text beside a SMILES is read from it. * marks the point of attachment. PhAc = O=C(Cc1ccccc1)*; OBn = c1ccc(CO*)cc1
These compounds were tested against Cytochrome P450 2C19 (Homo sapiens) (UniProt P33261) (assay: Cytochrome panel assay with activity outcomes). Settings: recombinant CYP, pro-luciferin dealkylation, luminescence, p450-cyp2c19; series mostly up to 57.1 µM.
Cytochrome P450 2C19 (Homo sapiens), sequence (P33261 whole entry, looked up): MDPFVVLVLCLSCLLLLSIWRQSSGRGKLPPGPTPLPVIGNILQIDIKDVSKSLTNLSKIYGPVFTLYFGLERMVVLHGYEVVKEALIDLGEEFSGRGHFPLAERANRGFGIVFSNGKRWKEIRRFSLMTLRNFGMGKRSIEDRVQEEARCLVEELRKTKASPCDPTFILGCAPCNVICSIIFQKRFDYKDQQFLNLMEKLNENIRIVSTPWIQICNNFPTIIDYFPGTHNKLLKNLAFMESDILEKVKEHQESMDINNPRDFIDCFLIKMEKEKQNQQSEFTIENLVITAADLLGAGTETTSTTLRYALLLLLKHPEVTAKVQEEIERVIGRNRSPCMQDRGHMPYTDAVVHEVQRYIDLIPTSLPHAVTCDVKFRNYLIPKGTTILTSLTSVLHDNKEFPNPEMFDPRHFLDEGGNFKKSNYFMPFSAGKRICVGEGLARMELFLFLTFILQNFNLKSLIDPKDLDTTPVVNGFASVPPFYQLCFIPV
% is set by controls: 0 for no effect and ±100 for the full control effect.

SMILES	activity, negative = inhibition	AC50
CCCC/C=C/C(NC(=O)Oc1cccc(C(F)(F)F)c1)c1ccccc1 (stereo unspecified)	–	3.16 µM (active)
Cc1onc(-c2c(Cl)cccc2Cl)c1C(=O)N1CCc2ccccc2C1	–	2.82 µM (active)
O=[N+]([O-])c1ccc(/C=N/Nc2cc(Cl)nc(-c3ccccc3)n2)cc1	–	inactive
O=C1/C(=C\c2ccccn2)SC(=S)N1Nc1ncc(C(F)(F)F)cc1Cl	–	7.94 µM (active)
Nc1nnc(CC(=O)N/N=C/c2cccc([N+](=O)[O-])c2)s1	–	inactive
C[N+](C)(C)c1ccc([C@H](N)C(=O)O)cc1	-19.4% [at 11.4 µM] (inactive)	–
O=C(N[C@@H](Cc1ccccc1)C(=O)CCl)OCc1ccccc1	–	5.01 µM (active)
Cc1ccc2nc(NC(=O)CSc3nc4c(c(=O)n3C)SC(C)C4)sc2c1 (stereo unspecified)	–	5.62 µM (active)
O=C(CN1CCCC1)N/N=C/c1ccc(-c2cccc(Cl)c2)o1	–	22.4 µM (active)
CC1(CC(=O)O)O[C@H]2CCCCC[C@H]2O1 (stereo partly specified) (tested in a mixture with another compound)	1.88% [at 11.4 µM] (inactive)	–
Cc1ccccc1Cn1nc(C)c(NC(=O)c2sc3ccccc3c2Cl)c1C	–	14.1 µM (active)
CC(=O)[C@H]1CC[C@H]2[C@@H]3C=CC4=CC(=O)CC[C@@]4(C)[C@H]3CC[C@]12C	–	1 µM (active)
CCCC(=O)Nc1nnc(CCN2CCCCC2)s1	–	inactive
NNC(=O)c1ccc[n+](CCc2ccccc2)c1	-21.6% [at 11.4 µM] (inactive)	–
Cc1onc(-c2c(Cl)cccc2Cl)c1C(=O)Nc1ccc2c(c1)OCO2	–	1.12 µM (active)
COCCNC(=O)COc1ccc(OCCNC[C@@H](O)COc2ccccc2)cc1	–	inactive
CCN(CC)S(=O)(=O)c1cc(C(=O)Nc2ccccc2C(=O)O)ccc1OC	–	inactive
CCCn1c(=O)c2[nH]c(C3CCCC3)nc2n(CCC)c1=O	–	inactive
CC1(C)OC(=O)C(=CNCC(O)c2ccccc2)C(=O)O1 (stereo unspecified)	–	11.2 µM (active)
Cc1ccc2nc(SCc3nc4c(cnn4-c4ccccc4)c(=O)[nH]3)[nH]c2c1	–	4.47 µM (active)
CS(=O)(=O)N(Cc1cc2ccccc2[nH]c1=O)C1CCCCC1	–	15.8 µM (active)

SMILES	activity, negative = inhibition	AC50
COc1ccc2nccc(C(=O)O)c2c1	–	inactive
O=C(Nc1ccccc1Cl)c1ccccc1Cl	–	20 µM (active)
Cc1ccc2c(c1)N(CCC(=O)NCC1CCCO1)C(=O)CO2 (stereo unspecified)	–	inactive
Clc1ccccc1-c1cc(NCc2ccccc2)ncn1	–	7.94 µM (active)
COc1ccc(OC)c2[nH]c(=O)c(CCNS(=O)(=O)c3ccc(C)cc3)cc12	–	15.8 µM (active)
Cc1cc(C)c(C#N)c(SCc2cc3c(cc2Cl)OCO3)n1	–	6.31 µM (active)
CCOC(=O)N/N=C1/C[C@@H](O)[C@@H](O)[C@@H]2[C@@H]3C(=O)N(Cc4ccc5c(c4)OCO5)C(=O)[C@H]3CC[C@@H]12	4.88% [at 11.4 µM] (inactive)	–
CN(C)c1ncnc2ccc(-c3ccccc3C(F)(F)F)cc12	–	3.98 µM (active)
CCCCCCCCCCCC1=C(O)C(=O)C=C(O)C1=O	–	inactive
CCCC[C@@H]1C[C@H]1C(NC(=O)c1ccccc1)c1ccc(-c2ccccc2)cc1 (stereo partly specified)	–	inactive
Clc1ccc(CN2CCCN(Cc3ccc(Cl)cc3)C2c2cc3ccccc3c3ccccc23)cc1	–	0.794 µM (active)
COc1cccc(N2CCN(C(=S)Nc3cccc(C)c3)CC2)c1	–	7.94 µM (active)
O=C(NCc1cccnc1)[C@@H]1[C@@H](C(=O)O)[C@H]2CC[C@@H]1O2	23.6% [at 11.4 µM] (inactive)	–
CC(N)=NCCCC[C@H](N)C(=O)O	–	inactive
CCOC(=O)c1cnc2c(cnn2C)c1NCCCN(C)C	–	inactive
CC(=O)Nc1ccc(S(=O)(=O)N=S(C)C)cc1	14.7% [at 11.4 µM] (inactive)	–
COc1cccc(/C=N/NC(=O)c2cc(-c3cccn3C)n[nH]2)c1	–	15.8 µM (active)
COc1ccc(-c2nc3cnc(N4CCN(C)CC4)nc3n(CCc3ccccc3)c2=O)cc1	–	inactive
Cc1ccc(N2CC(C(=O)Nc3cc(C)on3)CC2=O)cc1 (stereo unspecified)	–	5.62 µM (active)
CCc1nnc(SCc2ccc(OC(C)C)cc2)n1N	–	10 µM (active)
CCn1c2ccccc2c2cc(NC(=O)CSc3nnc(-c4ccc(OC)c(OC)c4)n3N)ccc21	–	7.94 µM (active)

SMILES	activity, negative = inhibition	AC50
COc1ccc(C(=O)c2ccc(OC)c(OC)c2)cc1OC	–	2.82 µM (active)
COc1ccc(/C(O)=C2\C(=O)C(=O)N(c3cc(C)on3)C2c2ccc(OC)c(OC)c2)cc1OC (stereo unspecified)	–	inactive
COc1ccc(-c2n[nH]c(C)c2-c2ccc(Cl)cc2)c(O)c1	–	2.51 µM (active)
COc1ccc(C(=O)N2CCC[C@@]3(CCN(C(=O)NC(C)C)C3)C2)cc1	–	inactive
CCOC(=O)c1cc(C(=O)OCC)cc(-n2cc(O)c(C(=O)OCC)n2)c1	–	14.1 µM (active)
CC(=O)OC[C@@H]1O[C@H](CCO/N=C(\C)CCC(=O)OC[C@@H]2O[C@H](C#Cc3ccccc3)C=C[C@@H]2Oc2ccc(C)cc2)C=C[C@@H]1OC(C)=O	-44.9% [at 11.4 µM] (inactive)	–
O=C(CSc1ccccn1)Nc1nc2ccc(Br)cc2s1	–	2 µM (active)
O=C(CNC(=O)Cc1ccccc1)NCC(=O)OCc1ccccc1 (PhAc-Gly-Gly-OBn)	–	inactive
CCCCNS(=O)(=O)c1ccc(OC)c(Cl)c1Cl	–	0.794 µM (active)
O=C1C(Cl)=C(Nc2ccc(S(=O)(=O)Nc3ccccn3)cc2)C(=O)c2ccccc21	–	0.794 µM (active)
O=c1c(CCc2ccccc2)nc2cnc(Oc3cccc(Cl)c3)nc2n1C[C@H]1CCCO1	–	20 µM (active)
Cc1ccc(CNC(=O)Cc2csc(Nc3nc(=S)[nH]c4ccccc34)n2)cc1	–	2.24 µM (active)
NCCCCCC(=O)O	–	inactive
Cn1cc(-c2nc3cnc(N4CCNCC4)nc3n(CCc3ccccc3)c2=O)c2ccccc21	–	2 µM (active)
Cn1ncc2c(NCCc3ccccc3)nc(Cl)nc21	–	0.126 µM (active)
C=CCc1ccccc1OC[C@H](O)CNC(C)C	–	inactive
CC(C)OC(=O)c1cc2ccccc2oc1=O	–	15.8 µM (active)
COc1ccc(C2Nc3ccccc3C(=O)N2Cc2ccco2)cc1COc1ccc([N+](=O)[O-])cc1 (stereo unspecified)	–	2.51 µM (active)
C=CCN1C(=O)CN=C1Nc1ccccc1	–	inactive

Reference: PubChem BioAssay AID1851 (National Center for Advancing Translational Sciences (NCATS), 2009)
